# Test results taken from the supplement of paper PMC8728848.
# About 410 targets per protein were measured; listed, in parts, are those with the strongest signals and a random draw of the rest.
# B1: Microvirin-2 (Microcystis aeruginosa) (protein)
# chain: MPNFSHTCSSINYDPDSTILSAECQARDGEWLPTELRLSDHIGNIDGELQFGDQNFQETCQDCHLEFGDGEQSVWLVCTCQTMDGEWKSTQILLDSQIDNNDSQLEIGGSMPNFSHTCSSINYDPDSTILSAECQARDGEWLPTELRLSDHIGNIDGELQFGDQNFQETCQDCHLEFGDGEQSVWLVCTCQTMDGEWKSTQILLDSQIDNNDSQLEIG
# Legend:
# Test in all cases: glycan array binding signal (z-score within array); higher = stronger binding
# Conditions in all cases: glycan notation: IUPAC condensed, linker removed
# [1] = target: Fuc(a1-2)Gal(b1-3)GalNAc(b1-4)[Neu5Ac(a2-3)]Gal(b1-4)Glc
# How it was run: (§1)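 Negative Z-scores can be read as non-binding. The Z-score is calculated within each array and then averaged across arrays of one protein sequence at different concentrations or buffers and across linkers. Arrays, 3228 in all, were curated from the Consortium for Functional Glycomics database and kept only where the protein sequence was available.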
# Fuc(a1-2)Gal(b1-3)GlcNAc = target: Fuc(a1-2)Gal(b1-3)GlcNAc
# How it was run: as §1
# [2] = target: Fuc(a1-2)Gal(b1-3)GlcNAc(b1-2)Man(a1-3)[Fuc(a1-2)Gal(b1-3)GlcNAc(b1-2)Man(a1-6)]Man(b1-4)GlcNAc(b1-4)GlcNAc
# How it was run: as §1
# [3] = target: Fuc(a1-2)Gal(b1-3)[Fuc(a1-4)]GlcNAc(b1-3)[Fuc(a1-3)[Gal(b1-4)]GlcNAc(b1-6)]Gal(b1-4)Glc
# How it was run: as §1
# [4] = target: Fuc(a1-2)[Gal(a1-3)]Gal(b1-3)GlcNAc
# How it was run: as §1
# [5] = target: Fuc(a1-2)[Gal(a1-3)]Gal(b1-4)GlcNAc(b1-2)Man(a1-3)[Fuc(a1-2)[Gal(a1-3)]Gal(b1-4)GlcNAc(b1-2)Man(a1-6)]Man(b1-4)GlcNAc(b1-4)GlcNAc
# How it was run: as §1
# [6] = target: Fuc(a1-2)[GalNAc(a1-3)]Gal(b1-4)GlcNAc(b1-2)Man
# How it was run: as §1
# Fuc(b1-3)GlcNAc = target: Fuc(b1-3)GlcNAc
# How it was run: as §1
# Gal(b1-3)Gal = target: Gal(b1-3)Gal
# How it was run: as §1
# [7] = target: Gal(b1-3)[Fuc(a1-4)]GlcNAc(b1-2)Man(a1-3)[Gal(b1-3)[Fuc(a1-4)]GlcNAc(b1-2)Man(a1-6)]Man(b1-4)GlcNAc(b1-4)[Fuc(a1-6)]GlcNAc
# How it was run: as §1
# Gal(b1-4)Gal = target: Gal(b1-4)Gal
# How it was run: as §1
# Gal(b1-4)Glc6S = target: Gal(b1-4)Glc6S
# How it was run: as §1
# Gal(b1-4)GlcNAc = target: Gal(b1-4)GlcNAc
# How it was run: as §1
# [8] = target: Gal(b1-4)GlcNAc(b1-2)Man(a1-6)[Man(a1-3)]Man(b1-4)GlcNAc(b1-4)GlcNAc
# How it was run: as §1
# [9] = target: Gal(b1-4)GlcNAc(b1-2)[Gal(b1-4)GlcNAc(b1-6)]Man(a1-6)[Gal(b1-4)GlcNAc(b1-2)Man(a1-3)]Man(b1-4)GlcNAc(b1-4)[Fuc(a1-6)]GlcNAc
# How it was run: as §1
# [10] = target: Gal(b1-4)GlcNAc(b1-3)Gal(b1-4)GlcNAc(b1-3)GalNAc
# How it was run: as §1
# Gal6P(b1-4)GlcNAc = target: Gal6P(b1-4)GlcNAc
# How it was run: as §1
# Gal6S(b1-4)Glc6S = target: Gal6S(b1-4)Glc6S
# How it was run: as §1
# [11] = target: GalNAc(b1-3)Gal(a1-4)Gal(b1-4)GlcNAc
# How it was run: as §1
# GlcA(b1-6)Gal = target: GlcA(b1-6)Gal
# How it was run: as §1
# [12] = target: GlcNAc(a1-4)Gal(b1-4)GlcNAc(b1-3)Gal(b1-4)[Fuc(a1-3)]GlcNAc(b1-3)Gal(b1-4)[Fuc(a1-3)]GlcNAc
# How it was run: as §1
# [13] = target: GlcNAc(b1-2)[GlcNAc(b1-4)]Man(a1-3)[GlcNAc(b1-2)Man(a1-6)]Man(b1-4)GlcNAc(b1-4)GlcNAc
# How it was run: as §1
# [14] = target: GlcNAc(b1-2)[GlcNAc(b1-4)]Man(a1-3)[GlcNAc(b1-4)][GlcNAc(b1-2)[GlcNAc(b1-6)]Man(a1-6)]Man(b1-4)GlcNAc(b1-4)GlcNAc
# How it was run: as §1
# [15] = target: GlcNAc(b1-4)GlcNAc(b1-4)GlcNAc
# How it was run: as §1
# [16] = target: GlcNAc(b1-4)GlcNAc(b1-4)GlcNAc(b1-4)GlcNAc(b1-4)GlcNAc(b1-4)GlcNAc
# How it was run: as §1
# [17] = target: Man(a1-2)Man(a1-2)Man(a1-3)Man
# How it was run: as §1
# [18] = target: Man(a1-2)Man(a1-2)Man(a1-6)[Man(a1-3)]Man
# How it was run: as §1
# Man(a1-2)Man(a1-3)Man = target: Man(a1-2)Man(a1-3)Man
# How it was run: as §1
# [19] = target: Man(a1-2)Man(a1-3)[Man(a1-2)Man(a1-6)]Man
# How it was run: as §1
# [20] = target: Man(a1-2)Man(a1-3)[Man(a1-2)Man(a1-6)]Man(a1-6)[Man(a1-2)Man(a1-2)Man(a1-3)]Man
# How it was run: as §1
# [21] = target: Man(a1-2)Man(a1-3)[Man(a1-2)Man(a1-6)]Man(a1-6)[Man(a1-2)Man(a1-2)Man(a1-3)]Man(b1-4)GlcNAc(b1-4)GlcNAc
# How it was run: as §1
# [22] = target: Man(a1-2)Man(a1-3)[Man(a1-6)]Man(a1-6)[Man(a1-2)Man(a1-3)]Man(b1-4)GlcNAc(b1-4)GlcNAc
# How it was run: as §1
# [23] = target: Man(a1-2)Man(a1-6)[Man(a1-3)]Man(a1-6)[Man(a1-2)Man(a1-2)Man(a1-3)]Man
# How it was run: as §1
# [24] = target: Man(a1-2)Man(a1-6)[Man(a1-3)]Man(a1-6)[Man(a1-2)Man(a1-2)Man(a1-3)]Man(b1-4)GlcNAc(b1-4)GlcNAc
# How it was run: as §1
# [25] = target: Man(a1-3)[Man(a1-6)]Man(a1-6)[Man(a1-2)Man(a1-3)]Man(b1-4)GlcNAc(b1-4)GlcNAc
# How it was run: as §1
# [26] = target: Neu5Ac(a2-6)Gal(b1-4)GlcNAc(b1-2)Man(a1-3)[Gal(b1-4)GlcNAc(b1-2)Man(a1-6)]Man(b1-4)GlcNAc(b1-4)GlcNAc
# How it was run: as §1
# [27] = target: Neu5Ac(a2-6)Gal(b1-4)GlcNAc(b1-2)Man(a1-6)[Man(a1-3)]Man(b1-4)GlcNAc(b1-4)GlcNAc
# How it was run: as §1
# [28] = target: Neu5Ac(a2-6)Gal(b1-4)GlcNAc(b1-3)Gal(b1-3)GlcNAc
# How it was run: as §1
# [29] = target: Neu5Ac(a2-6)Gal(b1-4)GlcNAc(b1-6)[Gal(b1-3)]GalNAc
# How it was run: as §1
# [30] = target: Neu5Ac(a2-6)Gal(b1-4)GlcNAc6S
# How it was run: as §1
# Neu5Ac(a2-6)GalNAc = target: Neu5Ac(a2-6)GalNAc
# How it was run: as §1
# [31] = target: Neu5Ac(a2-6)GlcNAc(b1-4)GlcNAc
# How it was run: as §1
# Neu5Gc(a2-3)Gal(b1-4)Glc = target: Neu5Gc(a2-3)Gal(b1-4)Glc
# How it was run: as §1
binder,measurement,setting,value
B1,glycan array binding signal (z-score),[1],-0.133
same,glycan array binding signal (z-score),Fuc(a1-2)Gal(b1-3)GlcNAc,-0.139
same,glycan array binding signal (z-score),[2],0.021
same,glycan array binding signal (z-score),[3],-0.137
same,glycan array binding signal (z-score),[4],-0.138
same,glycan array binding signal (z-score),[5],-0.113
same,glycan array binding signal (z-score),[6],-0.138
same,glycan array binding signal (z-score),Fuc(b1-3)GlcNAc,-0.137
same,glycan array binding signal (z-score),Gal(b1-3)Gal,-0.144
same,glycan array binding signal (z-score),[7],0.648
same,glycan array binding signal (z-score),Gal(b1-4)Gal,-0.143
same,glycan array binding signal (z-score),Gal(b1-4)Glc6S,-0.134
same,glycan array binding signal (z-score),Gal(b1-4)GlcNAc,-0.131
same,glycan array binding signal (z-score),[8],-0.141
same,glycan array binding signal (z-score),[9],-0.131
same,glycan array binding signal (z-score),[10],0.024
same,glycan array binding signal (z-score),Gal6P(b1-4)GlcNAc,-0.134
same,glycan array binding signal (z-score),Gal6S(b1-4)Glc6S,-0.128
same,glycan array binding signal (z-score),[11],-0.131
same,glycan array binding signal (z-score),GlcA(b1-6)Gal,-0.139
same,glycan array binding signal (z-score),[12],-0.031
same,glycan array binding signal (z-score),[13],-0.139
same,glycan array binding signal (z-score),[14],-0.141
same,glycan array binding signal (z-score),[15],-0.14
same,glycan array binding signal (z-score),[16],-0.135
same,glycan array binding signal (z-score),[17],5.28
same,glycan array binding signal (z-score),[18],9.44
same,glycan array binding signal (z-score),Man(a1-2)Man(a1-3)Man,4.43
same,glycan array binding signal (z-score),[19],7.03
same,glycan array binding signal (z-score),[20],6.69
same,glycan array binding signal (z-score),[21],3.1
same,glycan array binding signal (z-score),[22],5.79
same,glycan array binding signal (z-score),[23],6.04
same,glycan array binding signal (z-score),[24],13.3
same,glycan array binding signal (z-score),[25],7.25
same,glycan array binding signal (z-score),[26],-0.142
same,glycan array binding signal (z-score),[27],-0.143
same,glycan array binding signal (z-score),[28],-0.123
same,glycan array binding signal (z-score),[29],-0.107
same,glycan array binding signal (z-score),[30],-0.142
same,glycan array binding signal (z-score),Neu5Ac(a2-6)GalNAc,-0.133
same,glycan array binding signal (z-score),[31],-0.135
same,glycan array binding signal (z-score),Neu5Gc(a2-3)Gal(b1-4)Glc,-0.12
